Screening results from PubChem BioAssay.
Shown are actives, neighbours in structure and some others; about 19% of the full set was active somewhere.
HT1080-NT tox: kills 2HG-producing HT-1080-NT fibrosarcoma cells; hit rate 1.6% among 360,000; AID 686970; HT-1080-NT fibrosarcoma viability, CellTiter-Glo ATP luminescence, 48 h; Potency, µM (series often up to 46.1 µM), for inactives: at the top dose activity, negative = less viability, usual class: cytotoxic;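 further: NT is the 2HG producing partner of a matched IDH1 knockdown line; 0% = DMSO-treated cells and -100% = media-only wells without cells; nearly all actives have a fitted effect of over 55% in size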
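Read-out is CellTiter-Glo luminescence after 10 minutes at room temperature, following 48 hours' compound treatment of HT-1080-NT cells (750 cells/well, RPMI, 5% FBS, 37 degrees C).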
KB-3-1 cytotox: kills parental KB-3-1 adenocarcinoma cells; KB-3-1 viability, CellTiter-Glo ATP luminescence, 72 h; Potency, µM (series often up to 46.1 µM), actives largely listed as cytotoxic; hit rate 1.4% among 400,000; AID 1347075; further: nearly all actives have a fitted effect of over 60% in size
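Using CellTiter-Glo luminescence, growth of non-resistant KB-3-1 adenocarcinoma cells is assessed 72 h after pin-tool compound addition at 37 °C. Normalized responses across the concentration series yield fitted curves.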
DT40 TDP1 CPT: growth inhibition of DT40 Tdp1-/-;hTDP1 cells with camptothecin (screen for TDP1 inhibitors); AID 686979; chicken DT40 Tdp1-/-;hTDP1 cells + 20 nM CPT, ATP luminescence, 48 h; Potency, µM (highest dose often 46.2 µM), for inactives: top-dose activity change, negative = growth inhibition, actives largely listed as inhibitors; hit rate 12% among 420,000; further: nearly all actives have a fitted effect of over 55% in size
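Chicken DT40 Tdp1-/- cells complemented with human TDP1, 400 cells/well, exposed to compounds plus 20 nM camptothecin for at least 48 h at 37 C; viability read as ATP content by CellTiter-Glo luminescence.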
DT40 TDP1 no CPT: qHTS for Inhibitors of human tyrosyl-DNA phosphodiesterase 1 (TDP1): qHTS in cells in absence of CPT | DT40 Tdp1-/- hTDP1 cells, no CPT, ATP luminescence, 48 h | Potency, µM (top dose mostly 46.2 µM), inactives show at the highest dose activity change, negative = growth inhibition, usual class: inhibitors | hit rate 15% among 420,000 | AID 686978, 2013; further: nearly all actives have a fitted effect of over 55% in size
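Chicken DT40 Tdp1-/- cells complemented with human TDP1, screened without camptothecin (DMSO vehicle only), 400 cells/well. Compounds pin-transferred, cells incubated at 37 °C for at least 48 hr. Growth read as ATP-dependent luminescence (CellTiter-Glo, 30 min at RT).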
HT1080 IDH1KD tx: HT-1080 IDH1 knockdown cell toxicity (counter line); HT-1080 IDH1 knockdown viability, ATP luminescence, 48 h; Potency, µM (doses to about 46.1 µM), for inactives: top-dose activity, negative = toxicity, actives largely listed as cytotoxic; hit rate 2% among 360,000;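 further: 0% = DMSO wells and -100% = cell-free medium wells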
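HT-1080-IDH1KD cells (IDH1 knocked down), 750/well in RPMI with 5% FBS, treated with compound 48 h at 37 degrees C. Viability by CellTiter-Glo luminescence, normalised to DMSO and no-cell wells; concentration-response curves classed.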
KB-V1 cytotox: kills drug-selected multidrug resistant KB-V1 cells. AID 1347076. hit rate 3.4% among 400,000. Potency, µM (doses to about 46.1 µM), actives largely listed as cytotoxic. KB-V1 MDR cells viability, CellTiter-Glo, 72 h; further: nearly all actives have a fitted effect of over 60% in size
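KB-V1 cells (P-gp-expressing MDR subline of KB-3-1) in phenol-red-free DMEM with 10% FBS were exposed to library compounds over a concentration series for 72 h at 37 degrees C. Viability read by CellTiter-Glo luminescence; concentration-effect curves fitted after normalization.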
* = called active by the depositor; i = inactive; ? = inconclusive; . = not tested or not shown; [ ] = another dose, or the depositor's remark. The call rests on the fitted dose curve; in most records, active means well fitted curve in the direction sought with a large enough effect; inconclusive means small, poorly fitted or top-dose-only effect, or another doubt; inactive means no such curve, though single readings can be large; an effect the other way counts as inactive or inconclusive. Unless noted, on the % scale 0 is the no-effect control and ±100 the full control effect; potency means the concentration at half of the fitted maximal effect.

SMILES	HT1080-NT tox	KB-3-1 cytotox	DT40 TDP1 CPT	DT40 TDP1 no CPT	HT1080 IDH1KD tx	KB-V1 cytotox
CCN(CC)S(=O)(=O)c1cc(C(=O)Nc2ccncc2)ccc1Cl	0.0%	20.6µM*	23.1µM*	15.8µM*	-22.4%	16.4µM*
CCOC(=O)c1c(C(F)(F)F)cc(-c2ccc(F)cc2)nc1C	10.2%	i	-2.8%	-38.5%	12.0%	i
CCC(C)COC(=O)C(C#N)c1nc2ccccc2nc1N1CCCCC1 (stereo not drawn)	4.9%	i	?	16.4µM*	-0.4%	i
Cc1nnc2ccc(N3CCN(c4cccc(C(F)(F)F)c4)CC3)nn12	-19.1%	i	25.9µM*	16.4µM*	-18.6%	i
O=S(=O)(c1ccc2nc(Nc3ccccc3)ccc2c1)N1CCCCC1	?	?	?	16.4µM*	25.9µM*	i
COc1ccccc1N1CCN(C(=O)COc2ccc(C)cc2Br)CC1	-20.7%	i	-16.0%	?	-16.2%	?
COc1ccc(CNC(C)C23CC4CC(CC(C4)C2)C3)c(OC)c1OC (stereo not drawn)	-21.9%	i	?	14.6µM*	-12.9%	i
Cc1noc(C)c1S(=O)(=O)N1CCC(C(=O)NCCN2CCC(C)CC2)CC1	2.1%	i	-10.9%	5.7%	1.8%	i
Cc1ccc2cn[nH]c2c1[N+](=O)[O-]	4.2%	i	30.9%	5.5%	6.5%	i
CCN1C(=O)[C@H]2[C@@H](c3ccc(-c4cccc(Cl)c4)c(OC)c3)N[C@@](C)(C(=O)OC)[C@H]2C1=O	-0.5%	?	13µM*	?	-4.1%	i
COc1ccc(NC(=O)CC2C(=O)N(c3ccc(C)cc3)C(=O)N2CCc2ccccc2)cc1 (stereo not drawn)	.	?	14.6µM*	14.6µM*	.	i
CCOC(=O)Cc1nnc(NCc2ccccc2)c2ccccc12	4.2%	i	-25.8%	-1.2%	4.2%	i
COC(C[C@@H]1O[C@H]1[C@H](O)COCc1ccccc1)OC	17.0%	i	-6.1%	0.2%	0.3%	i
COc1cc(NC(=O)CC2NCCNC2=O)cc(OC)c1 (stereo not drawn)	8.0%	i	-0.5%	-2.9%	7.9%	i
COc1cc2ccccc2cc1C(=O)Nc1ccccc1N1CCN(S(C)(=O)=O)CC1	2.9%	i	20.6µM*	20.6µM*	-12.7%	4.11µM*
O=C(Nc1ccc(Cl)cc1)c1ccc2c(=O)n3c(nc2c1)CCCCC3	-14.5%	i	?	?	-6.2%	i
O=C(COC(=O)/C=C/c1cccc(F)c1)NC1CCCCCC1	7.9%	i	-1.9%	-2.1%	15.1%	i
CCCN1CCN(C(=O)Nc2ccc(C(=O)OCC)cc2)CC1	6.2%	i	9.3%	-10.4%	1.7%	?
CCOC(=O)c1c(NC(=O)c2nn(CC)cc2Br)c(C#N)cn1-c1ccccc1	3.4%	i	?	20.6µM*	4.9%[9.24 µM]	i
CSc1ncc(Cl)c(C(=O)Nc2ccccc2C)n1	1.5%	i	0.5%	-4.2%	4.2%	i
CCc1ccc(-c2cc3c(=O)n(CC(=O)NCCCN4CCN(CC)CC4)nc(C)n3n2)cc1	?	?	18.4µM*	?	?	i
CCC(=O)N1CCc2cc(S(=O)(=O)NC(C(=O)NCCc3ccc(Cl)cc3)C(C)C)ccc21 (stereo not drawn)	.	i	-17.4%	-9.7%	.	i
Cc1ccc(S(=O)(=O)CCC(=O)OCc2nnc(-c3ccc([N+](=O)[O-])cc3)o2)cc1	7.2%	i	0.1%	-4.5%	-0.3%	i
Cc1ccc2cc(NC(=O)c3ccccc3C)ccc2n1	17.4%	i	-15.8%	0.7%	6.4%	i
COC(=O)C(=Cc1ccc(-c2ccsc2C(=O)OC)o1)C(=O)OC	?	?	-19.1%	?	20.6µM*	i
SMILES	HT1080-NT tox	KB-3-1 cytotox	DT40 TDP1 CPT	DT40 TDP1 no CPT	HT1080 IDH1KD tx	KB-V1 cytotox
Cc1cc(C)cc(C(=O)NCCc2sc(-c3ccc(F)cc3)nc2C)c1	.	i	13µM*	20.6µM*	.	?
Cc1ccc(C)c(Nc2ncnc(N)c2[N+](=O)[O-])c1	15.0%	i	-1.7%	-21.1%	20.2%	i
C=CCOC(=O)C(C#N)c1nc2ccccc2nc1N1CCC(C(=O)OCC)CC1 (stereo not drawn)	-9.5%	i	?	18.4µM*	1.7%	i
O=C(NNC1=Nc2ccccc2SC1)c1cccc([N+](=O)[O-])c1	-16.3%	?	16.4µM*	23.1µM*	?	?
Cc1ccc2c(c1)C(=C(C#N)C#N)C(=O)N2CCN1CCOCC1	-4.9%	i	16.4µM*	?	-4.5%	i
COc1ccccc1OCCOc1ccc(/C=C2\C(=N)N3N=C(S(C)(=O)=O)SC3=NC2=O)cc1	-8.0%	i	?	23.1µM*	-0.3%	i
Cc1cccc(-c2noc(-c3ccccc3C(=O)NCc3ccco3)n2)c1	-7.9%	i	20.6µM*	20.6µM*	-16.2%	?
Cn1c(=O)[nH]c(=O)c2c1nc(Br)n2CCSc1ncccn1	0.1%	i	4.4%	-8.1%	18.0%	?
CCOC(=O)C(NC(=O)c1ccccc1)C(C)(C)SCc1ccccc1 (stereo not drawn)	0.0%	.	?	?	3.9%	.
c1ccc(Nc2cc(Nc3ccccc3)[nH]n2)cc1	?	i	?	?	?	i
CC(C)(C)c1ccc(-c2csc(NC(=O)CN3C(=O)NC4(CCCCC4)C3=O)n2)cc1	-6.8%	i	10.3µM*	9.2µM*	-10.2%	i
C/C(=N\NC(=O)Cn1nc(C)c(Br)c1C)c1cccs1	4.4%	i	-18.6%	?	-2.1%	14.6µM*
O=C(OCCN1CCCCC1)c1ccccc1Cl	-0.5%	i	-19.9%	5.1%	1.1%	i
CC1(C)CCc2cc(-c3ccn(S(=O)(=O)c4ccccc4Cl)n3)ccc2O1	-5.5%	i	?	?	-25.8%	?
Cc1ccc(S(=O)(=O)N(C)C)cc1NC(=O)c1cc(-c2ccco2)nc2ccccc12	0.0%	.	13µM*	18.4µM*	6.2%	.
Cc1nn(Cc2c(F)c(F)c(F)c(F)c2F)c(C)c1NC(=O)c1ccc(COc2cc(Cl)ccc2Cl)cc1	-14.2%	i	?	?	-21.2%	?
CN(CCC#N)C(=O)COC(=O)c1c2c(nc3ccccc13)/C(=C/c1ccco1)CC2	11.7%	i	?	?	14.1%	?
CC(=O)c1cccc(Nc2ncnc3ccc(Br)cc23)c1	-4.8%	i	16.4µM*	20.6µM*	-18.2%	i
Cc1c(C(=O)N(C)C2CCOC2)sc2ncnc(NCc3ccc4c(c3)OCO4)c12 (stereo not drawn)	.	.	-10.4%[9.04 µM]	-26.9%	.	.
